Several values for one entry are separate records, joined by “and”; a condition that tells them apart may be missing. Identical values can stand only once. Among all 38,000 compounds or so, about 1,200 (3.2%) showed an effect of 50% or more. The median lay at about -58%. For the sample, strong results were picked, then their nearest neighbours and some compounds at random.
System: Plasmodium falciparum
Assay: Calibr Malaria Delayed Death Assay SOP
Format: functional, organism-based
Parameters: scale not given: in the data most compounds retested in dose-response had high values
Conditions: concentration 4.99e-06 (unit not given; other assays of the set use mol/L)

Row | Compound | Percent Effect [%] | Percent Effect (4.99 µM)
1 | Cc1noc(C)c1CN1C[C@@H]2COC[C@]2(COc2ccc(C#N)cn2)C1 | -26.6 | –
2 | CSCC(=O)N(Cc1ccccn1)Cc1ccccc1C | -232.7 | –
3 | COc1ccc2c(c1)C(NCCc1c(C)noc1C)CCCO2 (centres undefined) | 29.88 | –
4 | O=C(O)Cn1nc(C2CC2)c2c(-c3cccs3)ccnc21 | -11.75 | –
5 | Cc1c(Cl)cccc1S(=O)(=O)N1CCC2(CC1)OCCS2 | -126 | –
6 | c1ccc(Cc2noc(CCNC3CCOC4(CCOCC4)C3)n2)cc1 (centres undefined) | -44.81 | –
7 | COc1ccc(CN(CCC#N)CCN2CCOCC2)cc1OC | -48.91 | –
8 | O=C(O)c1ccc(CNC(=O)C2CCN(Cc3ccco3)CC2)s1 | -25.63 | –
9 | O=C(c1ccc2[nH]c(=O)[nH]c2c1)N1CCC(Nc2cccnn2)CC1 | -46.87 | –
10 | c1ccc(CN2CCC3(COCc4cnc(NCC5CC5)nc43)C2)cc1 (centres undefined) | 50.22 | –
11 | COCCN1CCC2(CC1)CC(NCc1ccc(C)s1)c1ccccc12.O=C(O)C(F)(F)F.O=C(O)C(F)(F)F (centres undefined) | 76.07 | –
12 | Cc1ccc(C(CNCc2cccnc2)N2CCOCC2)s1 (centres undefined) | -2.804 | –
13 | COc1ccc2oc(C(C)NC(=O)NCc3noc(C)n3)c(C)c2c1 (centres undefined) | -10.38 | –
14 | CCc1noc(C)c1C(=O)N1CCC2(CCCN(CC(C)(C)C)C2=O)C1 (centres undefined) | – | -34.55% and -37.04%
15 | COc1cccc(OCCNS(=O)(=O)Cc2ccccc2)c1 | -90.07 | –
16 | O=C(NC1CCCN(CCCc2ccccc2)C1)c1ccncc1 (centres undefined) | -32.27 | –
17 | CC(C)c1cccc(S(=O)(=O)NCCCN2CCC(O)CC2)c1 | 31.74 | –
18 | CC(=O)Nc1ccc2nc(CN(C)Cc3noc(C)n3)ccc2c1 | -81.21 | –
19 | Cc1cccc(CN(C(=O)CCn2cncn2)C(C)C)c1 | -52.83 | –
20 | CC1CCN(C(=O)C2CCN(c3ccc(Cl)cc3C#N)CC2)CC1 | 59.54 | –
21 | Cc1[nH]c(=O)[nH]c(=O)c1CN1CCCC(CCc2ccccc2F)C1 (centres undefined) | -31.73 | –
22 | COc1ccc(CN2CCCC2)cc1Oc1cccc(C#N)n1 | 41.79 | –

Row | Compound | Percent Effect [%] | Percent Effect (4.99 µM)
23 | Cc1nccn1CCCN1CCC(c2nccn2CC2CCC2)CC1 | -43.9 | –
24 | COc1ccccc1OC1CN(C(=O)Cc2c(C)nc3ccccn23)C1 | -26.12 | –
25 | Cn1cc(CN2CCCC(CCc3c(F)cccc3F)C2)cn1 (centres undefined) | 78.37 | –
26 | CN(C)S(=O)(=O)c1ccc2c(c1)N(Cc1ccccn1)CCC2 | -104.8 | –
27 | Cc1cnc(NC(=O)CSC2CCc3ccccc3NC2=O)s1 (centres undefined) | -9.765 | –
28 | O=C(c1coc(COc2cccc3cnccc23)n1)N1CCCCCC1 | 16.31 | –
29 | COc1ccc(CN2CCCC2c2cccc(F)c2)c(OC)c1OC (centres undefined) | 58.64 | –
30 | COCCOCC(=O)Nc1ccnn1-c1ccc(Cl)cc1 | -102.7 | –
31 | O=C(Cc1ccccn1)N1CCc2ncnc(NC3CCC3)c2CC1.O=C(O)C(F)(F)F | -99.33 | –
32 | CCN(C)Cc1cccc(CNC(=O)NCCc2ccccn2)c1 | -13.41 | –
33 | Nc1nccc(N2CCC(c3cc(Cc4ccccc4)n[nH]3)CC2)n1 | 35.49 | –
34 | COc1ccc(Br)c(NC(=O)NCc2cnn(C)c2)c1 | -45 | –
35 | Cn1nc(CO)c2c1CCN(c1ncnc3c1CCNC3)C2 | -81.19 | –
36 | Cc1ccc(N2CCN(C(=O)CCc3ccc(O)cc3)CC2=O)cc1 | -38.56 | –
37 | CC(O)CN1CCC(CNCc2cccc(C(F)(F)F)c2)CC1 (centres undefined) | 82.43 | –
38 | Cc1ccc(C(C(=O)O)N(C)CCN2CCOCC2)c(F)c1 (centres undefined) | -35.14 | –
39 | CN(Cc1ccncc1)C1COC2(CCN(Cc3ccco3)CC2)C1.O=C(O)C(F)(F)F.O=C(O)C(F)(F)F.O=C(O)C(F)(F)F (centres undefined) | -70.95 | –
40 | Cc1cc(CNC(=O)NCc2cccs2)no1 | -38.54 | –
41 | Cc1cc2ccccc2n1CCC(=O)N1CCCC(O)(CN(C)C)CC1 (centres undefined) | 54.68 | –
42 | COc1ccc(C(C)NC(=O)NCCc2ccc(C)nc2)c(OC)c1 (centres undefined) | -63.03 | –
43 | CNS(=O)(=O)C1CCN(c2cc(C(C)C)nc(C(C)C)n2)C1 (centres undefined) | -29.56 | –
44 | O=C(Cc1cccnc1)NCCSc1ccccc1F | -31.8 | –

Row | Compound | Percent Effect [%] | Percent Effect (4.99 µM)
45 | O=C(CCOc1cccc(F)c1)N1CCCC1Cn1cccn1 (centres undefined) | -132.8 | –
46 | CN1CCN(CC(NCc2cccc(O)c2)c2ccccc2)CC1 (centres undefined) | -102.1 | –
47 | COc1ccc(C(NCc2cccc(C#N)c2)C(C)C)cc1 (centres undefined) | -12.81 | –
48 | CN1CC(NC(=O)Nc2cnn(-c3ccccc3Cl)c2)CCC1=O (centres undefined) | -125.7 | –
49 | COc1cc(Cl)c(NCc2c(C)noc2C)cc1OC | -68.38 | –
50 | O=C(c1c[nH]c2ncccc12)N(Cc1ccco1)C1CCCC1 | 86.68 | –
51 | Cc1cc(=O)[nH]c(=O)n1COCc1ccccc1 | -164.1 | –
52 | Cn1cnc(S(=O)(=O)N2C[C@@H]3CC[C@H](C2)N(Cc2ccccn2)C3)c1 | -132.7 | –
53 | Cc1cc(C)c2cc(CNCc3cccnc3)c3nn(C)c(=O)n3c2c1 | 28.22 | –
54 | COc1ccc(C[C@@H]2CC[C@H](CN(C)C3CCN(C)CC3)O2)cc1 | 49.48 | –
55 | Cc1cc(NC(=O)CN(c2ccccc2)C(C)C)on1 | -10.54 | –
56 | COc1nc2c(cc1C(=O)N1CCCCC1c1ccccn1)CCC2 (centres undefined) | -121.2 | –
57 | Cc1nc(N2CCCC2)nc2c1CCN(Cc1nccn1C)CC2.O=C(O)C(F)(F)F | -65.41 | –
58 | Cc1cccc2c(CCNC(=O)[C@H](N)c3ccccc3)c[nH]c12 | 61.63 | –
59 | Cc1cc(C)c2cc(CNCc3ccco3)c3nn(C)c(=O)n3c2c1 | 74.31 | –
60 | Cn1c(N)c2c(=O)n(C)c(-c3ccc(Cl)cc3Cl)cc2c(C#N)c1=O | 5.212 | –
61 | CCc1nc(N2CCC3(CC2)OCCCC3O)ncc1C (centres undefined) | -35.89 | –
62 | CCc1nc(CN2CCCN(Cc3noc(C4CC4)n3)CC2)cs1 | -72.76 | –
63 | CN(C)c1nc(N)nc(CN2CCCC2c2cccs2)n1 (centres undefined) | 52.44 | –
64 | O=c1[nH]cccc1-c1nccc(C2(c3ccccc3Cl)CCNCC2)n1 | -5.024 | –
65 | Cc1nc(CN2CCC23CCN(Cc2ccco2)CC3)cs1 | -38.18 | –
66 | CC(=O)NC1CCN(c2c(C#N)cnc3c(C)cc(F)cc23)CC1 | 7.696 | –

Row | Compound | Percent Effect [%] | Percent Effect (4.99 µM)
67 | Cc1cc(N2CCC(O)(CN(C)C)C2)c2cc3c(cc2n1)OCO3 (centres undefined) | 89.44 | –
68 | Oc1ccc(N2CCC(Cc3ccccc3)CC2)nn1 | -73.68 | –
69 | CCOCC(=O)NCCc1nc(C2CC2)cc(C(F)(F)F)n1 | -127.5 | –
70 | CCS(=O)(=O)NC1CCCN(c2cc(C)ccc2F)C1=O (centres undefined) | 0.205 | –
71 | CC(NC(=O)Cn1ccc2sccc2c1=O)c1ccccc1 (centres undefined) | -76.67 | –
72 | O=S(=O)(NCC(c1ccsc1)N1CCCCCC1)c1cccs1 (centres undefined) | 84.95 | –
73 | COc1ccc(-n2cccn2)c(CN2CCOCC(CN(C)C)C2)c1 (centres undefined) | 78.01 | –
74 | CN1CCN(c2ccccc2NC(=O)NCCc2ccccc2)CC1 | 83.6 | –
75 | Cc1cc(CN2CCN(Cc3ccc(C#N)cc3F)CC2)no1 | -21.87 | –
76 | COCC1CN(C(=O)Cc2cccs2)Cc2nnn(CC3CC3)c21 (centres undefined) | -20.67 | –
77 | Cc1cc(-n2cccn2)ccc1CN1CCOCC(CN(C)C)C1 (centres undefined) | 73.33 | –
78 | Cc1nc(CC2CCCN(Cc3nc(N)c4ccccc4n3)C2)no1 (centres undefined) | 18.93 | –
79 | Oc1cccc(C2CN(c3nnc(C4CC4)s3)CCO2)c1 (centres undefined) | -92.75 | –
80 | CC(C)c1cc(NC(=O)c2ccncc2)[nH]n1 | -141 | –
81 | c1cc(-c2cn3nccc3nc2C2CCCCC2)nc(N2CCCC2)n1 | -1.044 | –
82 | CCc1cc(NCCc2cc(F)cc(F)c2)n2nccc2n1 | -125.8 | –
83 | Cc1ccc(S(=O)(=O)N2CCN(Cc3ccncc3)CC2)c(Cl)c1 | 0.628 | –
84 | CN1[C@H](CN2CCCC2)C[C@@H]2CN(C(=O)Cc3cccs3)CC[C@@H]21.O=C(O)C(F)(F)F.O=C(O)C(F)(F)F | -31.64 | –
85 | Cc1cscc1-c1nc(C2CCOC2)no1 (centres undefined) | -27.07 | –
86 | c1cc(CNCCc2cn3ccccc3n2)c2c(c1)OCCCO2 | -61.04 | –
87 | O=C1N(Cc2ccc(F)c(F)c2)CCCC1(O)CNCc1ncc[nH]1 (centres undefined) | -127.8 | –
88 | CCn1nc2c(cc1=O)CN(CCOc1ccccc1C#N)CC2 | -106.3 | –

Row | Compound | Percent Effect [%] | Percent Effect (4.99 µM)
89 | CN1C(=O)C2(CCN(c3nccc4occc34)CC2)c2ccccc21 | -46.41 | –
90 | Cc1cc(C)nc(N2CCC(c3cncc(-n4ccnc4)n3)CC2)n1 | -62.28 | –
91 | CCOc1cncc(N2CCN(c3ccccc3F)CC2)n1 | -93.07 | –
92 | CCc1nnc(SCc2cc(=O)n3c4c(sc3n2)CCCC4)[nH]1 | -134.4 | –
93 | CCN1CC2(CC1=O)CN(C(=O)c1ccoc1)CCN(C(=O)N(C)C)C2 (centres undefined) | -39.9 | –
94 | O=C(O)C(F)(F)F.O=S(=O)(C1CC1)N1CCO[C@H]2[C@@H](Oc3cccnc3)CC[C@@H]21 | -17.81 | –
95 | Cc1cc(C)n(C2CN(CC(O)COc3ccc(F)cc3)C2)n1 (centres undefined) | -22.32 | –
96 | Cc1ccc2c(c1)C(NC1CC1)CC21CCNCC1.Cl (centres undefined) | 82.38 | –
97 | C[C@@H]1CN(C(=O)c2cccc(F)c2)C[C@]12CCN(c1ccsc1)C2=O | -98.41 | –
98 | OC(c1ccccn1)C1CCN(Cc2cc3n(n2)CCCNC3)CC1 (centres undefined) | -111.2 | –
99 | CCn1ccnc1CN(C)C(=O)Cn1ccc2ccccc2c1=O | -48.52 | –
100 | O=C(NC1CC1)c1cc2c(s1)CCN2C(=O)C1CC1 | -64.25 | –
101 | O=C(COCC(=O)N(c1ccccc1)c1ccccc1)N1CCCCC1 | -158.5 | –
102 | CCn1ncnc1CN1CCC(CNC(=O)c2cccc(C)c2)C1 (centres undefined) | -152.4 | –
103 | Cc1c(C)n(Cc2ccccn2)c2nc3c(c(N)c12)CCCCCC3 | 58.63 | –
104 | O=C(O)C(F)(F)F.O=C(O)C(F)(F)F.c1ccc(CN2CCC3(CC2)CN(c2ccccn2)CCO3)nc1 | -71.36 | –
105 | CC(C)[C@H]1CN(C2Cc3ccccc3C2)C[C@@H]1NS(=O)(=O)N(C)C | 61.34 | –
106 | CCCN(CCC)c1ncc(S(=O)(=O)c2ccccc2)c(N)n1 | -11.95 | –
107 | Nc1nc2c(c(N3CCCC(c4nnc5ccccn45)C3)n1)CCNC2 (centres undefined) | 84.29 | –
108 | O=C1NCCCC[C@@H]1NC(=O)C1(N2CCCCC2)Cc2ccccc2C1 | -107.8 | –
109 | c1ccc(COCC2CN(Cc3ccsc3)Cc3nccn3C2)nc1 (centres undefined) | 1.035 | –

From ChEMBL document CHEMBL3988442, “University of Dundee, Small-Polar-MMV Screening Library” (2021)
